# Laboratory results: the supplement of paper PMC8728848
# The entries come from a sample that favours the strongest signals as a whole.
# B1: HysACBM (Streptococcus pneumoniae), Q54873 (protein)
# chain: KNLVENGDFGQTEDGSSPWTGSKAQGWSAWVDQKNSADASTRVIEAKDGAITISSHEKLRAALHRMVPIEAKKKYKLRFKIKTDNKIGIAKVRIIEESGKDKRLWNSATTSGTKDWQTIEADYSPTLDVDKIKLELFYETGTGTVSFKDIELVEVADQLS
# Legend:
# Test in all cases: glycan array binding signal (z-score within array); higher = stronger binding
# Conditions in all cases: glycan notation: IUPAC condensed, linker removed
# 3dGal(b1-4)Glc = target: 3dGal(b1-4)Glc
# Method in brief: (§1)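 The binding signal is a Z-score computed within each array and averaged over linkers. Arrays of the same protein sequence at different concentrations or buffers were also averaged together. Data originate from 3228 arrays in the Consortium for Functional Glycomics database, kept only where the protein sequence was available.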
# [1] = target: Ara(a1-5)Ara(a1-5)Ara(a1-5)Ara(a1-5)Ara(a1-5)Ara(a1-5)Ara
# Method in brief: as §1
# [2] = target: Fuc(a1-2)Gal(b1-3)[Fuc(a1-4)]GlcNAc(b1-3)[Fuc(a1-3)[Gal(b1-4)]GlcNAc(b1-6)]Gal(b1-4)Glc
# Method in brief: as §1
# [3] = target: Fuc(a1-3)[3dGal(b1-4)]Glc
# Method in brief: as §1
# [4] = target: Fuc(a1-3)[Gal(b1-4)]GlcNAc(b1-3)Gal(b1-4)[Fuc(a1-3)]Glc
# Method in brief: as §1
# Gal(a1-4)Gal(b1-4)GlcNAc = target: Gal(a1-4)Gal(b1-4)GlcNAc
# Method in brief: as §1
# [5] = target: Gal(b1-3)GalNAc(b1-4)Gal(b1-4)Glc
# Method in brief: as §1
# Gal(b1-4)GlcNAc(b1-3)Fuc = target: Gal(b1-4)GlcNAc(b1-3)Fuc
# Method in brief: as §1
# [6] = target: Gal(b1-4)GlcNAc(b1-3)Gal(b1-4)Glc
# Method in brief: as §1
# Gal(b1-6)GalNAc = target: Gal(b1-6)GalNAc
# Method in brief: as §1
# GalNAc(b1-4)Gal(b1-4)Glc = target: GalNAc(b1-4)Gal(b1-4)Glc
# Method in brief: as §1
# [7] = target: Glc(a1-4)Glc(a1-4)Glc(a1-4)Glc(a1-4)Glc(a1-4)Glc(a1-4)Glc(a1-4)Glc
# Method in brief: as §1
# Glc(a1-6)Glc = target: Glc(a1-6)Glc
# Method in brief: as §1
# [8] = target: Glc(a1-6)Glc(a1-4)Glc(a1-4)Glc
# Method in brief: as §1
# [9] = target: Glc(a1-6)Glc(a1-6)Glc(a1-6)Glc
# Method in brief: as §1
# [10] = target: Glc(a1-6)Glc(a1-6)Glc(a1-6)Glc(a1-6)Glc
# Method in brief: as §1
# [11] = target: Glc(b1-6)Glc(b1-6)Glc(b1-6)Glc(b1-6)Glc(b1-6)Glc(b1-6)Glc(b1-6)Glc
# Method in brief: as §1
# GlcA(b1-3)Gal = target: GlcA(b1-3)Gal
# Method in brief: as §1
# [12] = target: GlcA(b1-3)GlcNAc(b1-4)GlcA(b1-3)GlcNAc(b1-4)GlcA(b1-3)GlcNAc(b1-4)GlcA(b1-3)GlcNAc(b1-4)GlcA(b1-3)GlcNAc(b1-4)GlcA(b1-3)GlcNAc(b1-4)GlcA(b1-3)GlcNAc
# Method in brief: as §1
# [13] = target: GlcNAc(b1-2)Man(a1-3)[GlcNAc(b1-2)Man(a1-6)]Man
# Method in brief: as §1
# [14] = target: GlcNAc(b1-2)[GlcNAc(b1-4)]Man(a1-3)[GlcNAc(b1-2)[GlcNAc(b1-6)]Man(a1-6)]Man(b1-4)GlcNAc(b1-4)GlcNAc
# Method in brief: as §1
# GlcNAc(b1-3)Fuc = target: GlcNAc(b1-3)Fuc
# Method in brief: as §1
# [15] = target: GlcNAc(b1-3)[GlcNAc(b1-6)]Gal
# Method in brief: as §1
# [16] = target: HexA6S(a1-4)GlcNS6S(a1-4)IdoA2S(a1-4)GlcNS6S(a1-4)IdoA2S(a1-4)GlcNS6S(a1-4)IdoA2S(a1-4)GlcNS6S(a1-4)IdoA2S(a1-4)GlcNS6S(a1-4)IdoA2S(a1-4)GlcNS6S(a1-4)IdoA2S(a1-4)GlcNS6S
# Method in brief: as §1
# [17] = target: Kdn(a2-3)Gal(b1-3)GalNAc(b1-4)[Kdn(a2-3)]Gal(b1-4)Glc
# Method in brief: as §1
# Kdn(a2-6)Gal = target: Kdn(a2-6)Gal
# Method in brief: as §1
# [18] = target: Man(a1-3)Man(a1-6)[Man(a1-3)]Man(b1-4)GlcNAc(b1-4)GlcNAc
# Method in brief: as §1
# Neu(a2-6)Gal(b1-4)Glc = target: Neu(a2-6)Gal(b1-4)Glc
# Method in brief: as §1
# [19] = target: Neu5Ac(a2-3)4dGal(b1-4)[Fuc(a1-3)]GlcNAc(b1-3)Gal
# Method in brief: as §1
# [20] = target: Neu5Ac(a2-3)6dGal(b1-4)[Fuc(a1-3)]GlcNAc(b1-3)Gal
# Method in brief: as §1
# [21] = target: Neu5Ac(a2-3)Gal(b1-3)GalNAc6S(b1-4)Gal(b1-4)Glc
# Method in brief: as §1
# [22] = target: Neu5Ac(a2-3)Gal(b1-3)GlcNAc(b1-3)[Fuc(a1-3)[Gal(b1-4)]GlcNAc(b1-6)]Gal(b1-4)Glc
# Method in brief: as §1
# [23] = target: Neu5Ac(a2-3)Gal(b1-3)[Neu5Ac(a2-6)]GalNAc(b1-4)Gal(b1-4)Glc
# Method in brief: as §1
# [24] = target: Neu5Ac(a2-3)Gal(b1-4)[Fuc(a1-3)]Glc
# Method in brief: as §1
# [25] = target: Neu5Ac(a2-3)[GalNAc(b1-6)]Gal(b1-4)Glc
# Method in brief: as §1
# [26] = target: Neu5Ac(a2-6)Gal(b1-4)GlcNAc(b1-3)[Neu5Ac(a2-6)Gal(b1-4)GlcNAc(b1-6)]Gal(b1-4)Glc
# Method in brief: as §1
# Neu5Ac(a2-6)Glc6S = target: Neu5Ac(a2-6)Glc6S
# Method in brief: as §1
# Neu5Ac(a2-6)GlcNAc6S = target: Neu5Ac(a2-6)GlcNAc6S
# Method in brief: as §1
# [27] = target: Xyl(b1-2)[Man(a1-3)][Man(a1-6)]Man(b1-4)GlcNAc(b1-4)[Fuc(a1-3)]GlcNAc
# Method in brief: as §1
binder,measurement,setting,value
B1,glycan array binding signal (z-score),3dGal(b1-4)Glc,-0.091
same,glycan array binding signal (z-score),[1],-0.091
same,glycan array binding signal (z-score),[2],0.584
same,glycan array binding signal (z-score),[3],-0.091
same,glycan array binding signal (z-score),[4],0.007
same,glycan array binding signal (z-score),Gal(a1-4)Gal(b1-4)GlcNAc,-0.091
same,glycan array binding signal (z-score),[5],0.174
same,glycan array binding signal (z-score),Gal(b1-4)GlcNAc(b1-3)Fuc,0.281
same,glycan array binding signal (z-score),[6],-0.091
same,glycan array binding signal (z-score),Gal(b1-6)GalNAc,-0.064
same,glycan array binding signal (z-score),GalNAc(b1-4)Gal(b1-4)Glc,0.321
same,glycan array binding signal (z-score),[7],0.776
same,glycan array binding signal (z-score),Glc(a1-6)Glc,-0.091
same,glycan array binding signal (z-score),[8],-0.059
same,glycan array binding signal (z-score),[9],-0.091
same,glycan array binding signal (z-score),[10],-0.091
same,glycan array binding signal (z-score),[11],-0.091
same,glycan array binding signal (z-score),GlcA(b1-3)Gal,0.267
same,glycan array binding signal (z-score),[12],21.5
same,glycan array binding signal (z-score),[13],-0.091
same,glycan array binding signal (z-score),[14],0.264
same,glycan array binding signal (z-score),GlcNAc(b1-3)Fuc,-0.05
same,glycan array binding signal (z-score),[15],-0.091
same,glycan array binding signal (z-score),[16],-0.091
same,glycan array binding signal (z-score),[17],-0.091
same,glycan array binding signal (z-score),Kdn(a2-6)Gal,-0.091
same,glycan array binding signal (z-score),[18],-0.091
same,glycan array binding signal (z-score),Neu(a2-6)Gal(b1-4)Glc,0.823
same,glycan array binding signal (z-score),[19],-0.091
same,glycan array binding signal (z-score),[20],-0.045
same,glycan array binding signal (z-score),[21],-0.091
same,glycan array binding signal (z-score),[22],-0.091
same,glycan array binding signal (z-score),[23],-0.054
same,glycan array binding signal (z-score),[24],-0.091
same,glycan array binding signal (z-score),[25],-0.091
same,glycan array binding signal (z-score),[26],-0.091
same,glycan array binding signal (z-score),Neu5Ac(a2-6)Glc6S,-0.091
same,glycan array binding signal (z-score),Neu5Ac(a2-6)GlcNAc6S,-0.091
same,glycan array binding signal (z-score),[27],-0.091
